The values below come from PubChem BioAssay.

A short description of experiment [1]: Cryptococcus neoformans growth inhibition, dose response, Alamar Blue, cherry-picks (AID 686998;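 active = falling signal with fitted half-maximal potency no higher than twice the top valid tested dose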). For orientation: The colour change of resazurin is a common sign of viable cells or microbes.
A short description of experiment [2]: inducers of Cryptococcus neoformans cell lysis, dose response, AK release luminescence, cherry-picks (AID 687000;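 active = fitted dose curve reaches 40% lysis signal rise at or below the highest valid concentration tested for that sample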;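 note: luminescent detection of adenylate kinase leaking from lysed yeast; 0% = median neutral control signal and 100% = double that signal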).
Experiment [3] can be described thus: HepG2 cell cytotoxicity, dose response, cytotoxicity control, cherry-picks, set 2 (AID 687002).
Experiment [4] in a line: HeLa cell cytotoxicity, dose response, cytotoxicity control, ATP luminescence, cherry-pick samples (AID 687004;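 active = a fitted half-maximal concentration no higher than twice the top valid tested dose, with signal falling as cells die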;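 note: 0% = neutral control median and -100% = staurosporine 10 µM control median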).
Experiment [5] can be described thus: Ring1 mRNA increase in mouse ESCs, confirmation, esBAF inhibitor project, cell-based, mouse ESC, RT-qPCR, cherry-pick (AID 743176;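 active = Ring1 gene expression raised more than 2-fold over untreated cells in both replicates at either tested dose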;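 note: Ring1 transcript normalised to actin housekeeping signal by TaqMan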). The following applies: mouse ESC E14, Ring1 mRNA RT-qPCR fold change, stronger effect = higher value. (Quantitative PCR measures a nucleic acid by following its amplification.)
A short description of experiment [6]: Fgf4 mRNA decrease in mouse ESCs, confirmation, esBAF inhibitor project, cell-based, mouse ESC, RT-qPCR, cherry-pick (AID 743177;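 active = Fgf4 expression under 0.8 fold of control in both repeat measurements at one or both tested doses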;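 note: Fgf4 transcript normalised to actin in duplex TaqMan qPCR; cells exposed to compound for 24 h before lysis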). Particulars: mouse ESC E14, Fgf4 mRNA qPCR fold change, stronger effect = lower value.
Experiment [7] is described as follows: esBAF inhibition via Bmi1 de-repression, confirmation, cell-based, RT-qPCR, mouse ESC, single point, cherry-pick (AID 743180;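 active = Bmi1 expression fold change above 6 at either tested concentration, seen in replicate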). The following applies: mouse ESC E14, Bmi1 mRNA qPCR fold, stronger effect = higher value.
A short description of experiment [8]: A549 cell cytotoxicity, cytotoxicity control, plate reader, single point, cherry-pick (AID 743188; call rule not given here). Particulars: at 25 µM.
Experiment [9] can be described thus: HepG2 cell cytotoxicity, cytotoxicity control, plate reader, single point, cherry-pick (AID 743189; in the data active = activity change below about -50%). The following applies: at 25 µM, stronger effect = lower value.
Experiment [10] in a line: HEK293 cell cytotoxicity, cytotoxicity control, plate reader, single point, cherry-pick (AID 743190; in the data active = activity change below about -38%, passing the limit was not always enough). Particulars: at 25 µM.

For part of these data: Results with a measured potency or affinity are listed apart. Records with an inconclusive call do not appear. This is one part of the list. Calls of active or inactive are those of the source.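 Rule for the calls, unless noted: active = a dose-response fit showing signal loss, with half-maximal concentration no higher than twice the top tested dose; inconclusive = flat fit between 30% and 70% signal loss, or poor fit; inactive = the rest.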

Regarding `C[C@H](NC(=O)C[C@@H]1CC[C@@H]2[C@H](COC[C@@H](O)CN2C(=O)Nc2cccc(F)c2)O1)c1ccccc1`, the result in [1], in [2], in [3] and in experiment [4] was inactive.
For `COCC(=O)Nc1ccc2c(c1)OC[C@@H](C)N(C(=O)Cc1cccnc1)C[C@H](C)[C@@H](OC)CN(C)C2=O`, the compound was classed as inactive in experiment [1], in [2], in experiment [3] and in experiment [4].
`CCCN1C[C@@H](C)[C@H](OC)CN(C)C(=O)c2ccc(NC(=O)c3cccc(F)c3)cc2OC[C@@H]1C`: the compound was classed as inactive in [1], in experiment [2], in experiment [3] and in experiment [4].
In the case of `CN1CCc2c(sc(N)c2C(=O)c2ccc(Cl)cc2)C1`, the compound was called inactive in [1], in experiment [2], in experiment [3] and in [4].
Take `CO[C@@H]1CN(C)C(=O)c2cc(NC(=O)C3CC3)ccc2OC[C@H](C)N(C(=O)c2ccncc2)C[C@H]1C`: the call in [1], in experiment [2], in [3] and in experiment [4] was inactive.
As for `C[C@@H]1CN([C@@H](C)CO)C(=O)c2cc(-c3cncnc3)cnc2O[C@H]1CN(C)C(=O)Cc1ccccc1`, the compound was classed as inactive in experiment [1], in [2], in experiment [3] and in experiment [4].
Consider `Cc1noc(C)c1S(=O)(=O)N(C)C[C@H]1OCCCC[C@@H](C)Oc2ccc(NC(=O)CCCCCC(=O)Nc3ccccc3N)cc2C(=O)N([C@@H](C)CO)C[C@@H]1C`, for which the result in [1], in experiment [2], in experiment [3] and in experiment [4] was inactive.
Turning to `CNC(=O)C[C@H]1CC[C@H]2[C@@H](COc3ccc(NC(=O)Nc4ccccc4)cc3C(=O)N2C)O1`, the compound was called inactive in experiment [1], in experiment [2], in experiment [3] and in experiment [4].
For `CN1C(=O)c2cc(NS(=O)(=O)c3cccc(F)c3)ccc2OC[C@H]2O[C@H](CC(=O)O)CC[C@H]21`, the result in experiment [1], in experiment [2], in [3] and in experiment [4] was inactive.
Consider `C[C@H]1CN([C@@H](C)CO)C(=O)c2cc(-c3cncnc3)cnc2O[C@H]1CN(C)C(=O)c1ccccc1F`, for which the compound was classed as inactive in [1], in [2], in experiment [3] and in experiment [4].
For the compound `Cc1noc(C)c1NC(=O)Nc1cccc2c1O[C@@H](CN(C)S(=O)(=O)c1cn(C)cn1)[C@@H](C)CN([C@@H](C)CO)C2=O`, the result in experiment [1], in [2], in experiment [3] and in experiment [4] was inactive.
For the compound `O=C(C[C@H]1CC[C@H]2[C@@H](COC[C@@H](O)CN2C(=O)Nc2ccc(Cl)cc2)O1)N1CCCCC1`, the call in experiment [1], in experiment [2], in experiment [3] and in experiment [4] was inactive.
Consider `Cc1ccc(NC(=O)[C@H](C)NC(=O)C2CCN(C(=O)[C@@H](N)CC(C)C)CC2)cc1`, for which the outcome in experiment [1], in [2], in experiment [3] and in [4] was inactive.
In the case of `C[C@@H]1CCCCO[C@@H](CN(C)S(=O)(=O)c2cccs2)[C@H](C)CN([C@@H](C)CO)C(=O)c2cc(NC(=O)CCC(F)(F)F)ccc2O1`, the compound was classed as inactive in experiment [1], in [2], in experiment [3] and in [4].
For `CCCNC(=O)C[C@@H]1CC[C@H]2[C@@H](COC[C@H](O)CN2Cc2ccccc2F)O1`, the outcome in experiment [1], in experiment [2], in experiment [3] and in [4] was inactive.
For the compound `C[C@H]1CN([C@@H](C)CO)S(=O)(=O)c2ccc(Br)cc2O[C@@H]1CN(C)S(=O)(=O)c1ccccc1F`, the compound was called inactive in [1], in [2], in experiment [3] and in experiment [4].
For the compound `Cc1noc(C)c1NC(=O)Nc1ccc2c(c1)C(=O)N([C@H](C)CO)C[C@@H](C)[C@H](CN(C)C(=O)Nc1ccc(F)cc1)OCCCC[C@@H](C)O2`, the call in experiment [1], in experiment [2], in experiment [3] and in experiment [4] was inactive.
For the compound `C[C@@H]1CN([C@@H](C)CO)C(=O)c2cc(N(C)C)ccc2O[C@@H]1CN(C)C(=O)Nc1ccc(C(F)(F)F)cc1`, the result in experiment [1], in experiment [2], in [3] and in experiment [4] was inactive.
As for `O=C(C[C@H]1CC[C@@H](NC(=O)c2ccc3c(c2)OCO3)[C@@H](CO)O1)NCc1ccc(F)cc1`, the result in experiment [1], in experiment [2], in [3] and in [4] was inactive.
In the case of `C/C=C/c1ccc([C@H]2[C@@H](CO)N(C(=O)CC)[C@@H]2CNC(=O)C2CC2)cc1`, the compound was called inactive in experiment [1], in experiment [2], in experiment [3] and in [4].
On to `C[C@H]1CN([C@@H](C)CO)C(=O)c2cc(NS(=O)(=O)c3ccc(F)cc3)ccc2O[C@@H]1CN(C)S(=O)(=O)c1ccccc1`, for which the outcome in experiment [1], in [2], in experiment [3] and in [4] was inactive.
On to `C[C@H]1CCCCO[C@H](CN(C)Cc2ccncc2)[C@@H](C)CN([C@@H](C)CO)C(=O)c2cc(NC(=O)CCCN(C)C)ccc2O1`, for which the compound was called inactive in experiment [1], in experiment [2], in [3] and in [4].
As to `Cc1cccc(C)c1NC(=O)C1NC(=O)CC1c1ccccc1` (stereo unspecified), the call in experiment [1], in experiment [2], in experiment [3] and in experiment [4] was inactive.
As for `C[C@@H]1CN([C@@H](C)CO)C(=O)c2cc(NS(=O)(=O)c3cn(C)cn3)ccc2O[C@@H]1CN(C)C(=O)Nc1cccc2ccccc12`, the result in experiment [1], in experiment [2], in experiment [3] and in experiment [4] was inactive.
Take `CCCNC(=O)N1C[C@@H](O)COC[C@H]2O[C@H](CC(=O)N3CCN(C)CC3)CC[C@@H]21`: the compound was classed as inactive in experiment [1], in [2], in experiment [3] and in [4].
In the case of `O=C(NC(=S)Nc1ccccc1)c1cc([N+](=O)[O-])ccc1N1CCOCC1`, the call in [1], in experiment [2], in [3] and in [4] was inactive.
As to `C[C@@H]1CN([C@@H](C)CO)C(=O)c2cc(NS(=O)(=O)c3cn(C)cn3)ccc2O[C@@H](C)CCCCO[C@@H]1CN(C)Cc1ccc(C(F)(F)F)cc1`, the result in experiment [1] and in experiment [3] was inactive.
As to `C[C@H]1CN([C@@H](C)CO)C(=O)Cc2cc(NS(C)(=O)=O)ccc2O[C@@H]1CN(C)Cc1ccc(Cl)c(Cl)c1`, the compound was called inactive in [1], in experiment [3] and in [4].
In the case of `O=C(NC(=S)Nc1cccc(F)c1)c1cccc([N+](=O)[O-])c1`, the compound was called inactive in [1], in experiment [3] and in [4].
In the case of `CCCNC(=O)C[C@@H]1CC[C@@H]2[C@H](COc3ccc(NC(=O)CCC)cc3C(=O)N2C)O1`, the compound was called inactive in [1] and in experiment [3].
Take `COc1ccc(C2=Nc3ccccc3NC(=O)C2N(C(=O)c2cc3ccccc3[nH]2)c2ccccc2)cc1` (stereo unspecified): the compound was called inactive in experiment [1], in experiment [2] and in [3]. In addition, the fold change in [5] (Ring1 fold increase, at 7 µM) is 1.31; in [5] (at 33 µM), 0.913 (inactive); in experiment [7] (Bmi1 de-repression, at 7 µM), 1.36; in experiment [7] (at 33 µM), 1.54 (inactive). In addition, the Fgf4 expression fold change in [6] (Fgf4 expression, at 7 µM) is 1.01; in [6] (at 33 µM), 0.976 (inactive). In experiment [8], the cell viability change % (negative = cytotoxic) is 6.45% (inactive). Besides, the activity change, negative = inhibition in experiment [9] is -23.1% (inactive); in experiment [10], -16.6% (inactive).
